We go through 61 compounds from PubChem BioAssay AID1851 (National Center for Advancing Translational Sciences (NCATS), 2009).

Out of some 16,000 compounds screened, about 2,600 (16%) were called active. About 20% were inconclusive and are not listed. Calls come from the whole dose curve; as a rule, active = well fitted curve in the direction sought with a large enough effect; inconclusive = small, poorly fitted or top-dose-only effect, or effect the other way; inactive = no such curve, though single readings can be large or run the other way. Not all results are given here.
% is set by controls: 0 for no effect and ±100 for the full control effect.

Cytochrome P450 2D6 (Homo sapiens), sequence (P10635 whole entry, looked up): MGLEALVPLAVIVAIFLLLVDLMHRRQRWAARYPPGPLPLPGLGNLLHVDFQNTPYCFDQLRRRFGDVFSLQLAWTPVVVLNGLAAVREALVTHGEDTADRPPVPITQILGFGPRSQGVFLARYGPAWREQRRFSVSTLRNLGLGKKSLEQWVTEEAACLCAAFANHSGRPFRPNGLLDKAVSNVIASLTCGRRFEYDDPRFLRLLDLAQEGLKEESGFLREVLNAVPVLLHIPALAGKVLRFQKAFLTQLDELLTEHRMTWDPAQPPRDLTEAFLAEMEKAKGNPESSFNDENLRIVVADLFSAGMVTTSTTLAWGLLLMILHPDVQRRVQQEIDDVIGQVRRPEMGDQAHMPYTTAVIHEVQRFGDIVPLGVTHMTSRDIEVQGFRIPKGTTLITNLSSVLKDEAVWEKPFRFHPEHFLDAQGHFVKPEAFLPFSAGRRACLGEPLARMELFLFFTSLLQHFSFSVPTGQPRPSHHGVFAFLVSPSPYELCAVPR

This assay has as its target Cytochrome P450 2D6 (Homo sapiens) (UniProt P10635). Kind of assay: Cytochrome panel assay with activity outcomes. Particulars: recombinant CYP, pro-luciferin dealkylation, luminescence, p450-cyp2d6; series mostly up to 57.1 µM; activity, negative = inhibition: at the top concentration.
With `CC(C)C(=O)Nc1ccc(C(=O)NNC(=O)CCCOc2ccc(Cl)cc2Cl)cc1`, the “activity, negative = inhibition” value was -9.88% (inactive).
Same read-out and setting: the same measure for `CCCCN(C)S(=O)(=O)c1ccc(C(=O)Nc2nnc(CSC)o2)cc1`: 14.6% (inactive).
For orientation: AC50 means the midpoint of the concentration-response curve, whichever way the signal moves. `N[C@H](CCCC(=O)O)C(=O)O`: the “activity, negative = inhibition” value is 2.55% (inactive).
For `COCCn1c(=O)c(C)nc2cnc(N(C)C)nc21`, the “activity, negative = inhibition” value is 4.47% (inactive).
`O=c1[nH]c(=S)[nH]nc1Cc1ccccc1`: the “activity, negative = inhibition” value is 4.49% (inactive).
For `Cn1c(=O)c2[nH]c(/N=N\N3CCN(CCO)CC3)nc2n(C)c1=O`, the activity, negative = inhibition is 3.89% [at 11.4 µM] (inactive).
Still for that read-out and setting: in the case of `COc1ccc(CCNC[C@H](O)c2ccc(O)cc2)cc1OC` it was 0.765% (inactive); in that of `Cn1c(=O)c2[nH]c([C@@H]3CC(=O)C[C@H](c4nc5c([nH]4)c(=O)n(C)c(=O)n5C)N3)nc2n(C)c1=O`, -10.1% [at 11.4 µM] (inactive); in that of `CCN1C(=O)[C@H]2[C@H]3[C@H](O)[C@H](O)C/C(=N/NC(=O)OCc4ccccc4)[C@H]3CC[C@@H]2C1=O`, 1.32% [at 11.4 µM] (inactive).
On to `COc1ccc(-c2noc(N(C)CC(=O)Nc3cccc(C(F)(F)F)c3)n2)cc1`, for which the concentration at half-maximal activity (AC50) is 35.5 µM (active).
As for `Cc1cc(C)cc(NC(=O)CCc2nc3ccccc3[nH]2)c1`, the “activity, negative = inhibition” value is -11.3% (inactive).
Take `COc1ccc(F)cc1S(=O)(=O)NC(Cc1ccccc1)C(N)=O` (stereo unspecified): the “activity, negative = inhibition” value was -23% (inactive).
Still for that read-out and setting: in the case of `CC(C)N(CC(=O)O)CC(=O)O` it was 12.3% [at 11.4 µM] (inactive); in that of `CO[C@H]1COC(=O)CCC[C@H](C)[C@@H](OC)COC(=O)C/C=C\[C@@H]1C`, -0.797% [at 11.4 µM] (inactive).
Still for that read-out and setting: in the case of `CCOc1ccc(C(C)=O)cc1N1C(=O)C2C3C=CC(O3)C2C1=O` (stereo unspecified) it was -21.1% (inactive).
Turning to `CC(=O)NC1=NC(=O)C(C)S1` (stereo unspecified), the “activity, negative = inhibition” value was 3.28% (inactive).
Take `CC1CCN(CCOc2cc(Cl)ccc2Cl)CC1`: the AC50 was 0.447 µM (active).
Take `CCOC(=O)N/N=C1/C[C@@H](O)[C@@H](O)[C@@H]2[C@@H]3C(=O)N(C(C)(C)C)C(=O)[C@H]3CC[C@H]12`: the “activity, negative = inhibition” value is -1.55% [at 11.4 µM] (inactive).
Still for that read-out and setting: the same measure for `C/C(=N\O)c1ccc2[nH]ccc2c1`: -1.06% (inactive).
As for `O=C(Oc1ccccc1)N1CCC2(CC1)CCN(c1ccccn1)CC2`, the “activity, negative = inhibition” value was -5.69% (inactive).
As for `Fc1ccc2c(c1)C(c1ccncc1)=NNC(c1ccc(Cl)cc1)=N2`, the AC50 was 0.398 µM (active).
As to `CN(Cc1cc(Br)cc(Br)c1O)Cc1c(O)ccc2ccccc12`, the half-maximal activity concentration (AC50) is 1.58 µM (active).
In the case of `CC(C)(C)N1C(=O)[C@H]2[C@H]3[C@H](O)[C@H](O)C/C(=N/NC(=O)OCc4ccccc4)[C@H]3CC[C@@H]2C1=O`, the “activity, negative = inhibition” value was 6.89% [at 11.4 µM] (inactive).
On to `Cn1cccc1C(=O)N1CCC2(CCCN(Cc3ccccc3)C2)CC1`, for which the AC50 is 10 µM (active).
In the case of `O=C(O)[C@@H]1[C@@H](C(=O)Nc2ccccc2)[C@@H]2C=C[C@@H]1O2`, the “activity, negative = inhibition” value was 2.5% [at 11.4 µM] (inactive).
Same read-out and setting: in the case of `Cc1nc(SCC(=O)Nc2c(C)nn(C)c2C)c2cnn(-c3ccccc3)c2n1` it was 7.46% (inactive); in that of `CCOC(=O)c1nn(-c2ccccc2)c(-c2ccccc2)c1C(=O)c1ccccc1`, -17.8% (inactive).
With `CNc1nc(-c2c(C)noc2C)nc2ccccc12`, the “activity, negative = inhibition” value is -7.2% (inactive).
On the same count and under the same terms, in the case of `CC(=O)Nc1nc(NC(C)=O)c2[nH]c(CO)nc2n1` it was -2.84% [at 11.4 µM] (inactive).
On the same count and under the same terms, in the case of `COc1ccc(CNc2ncnc3ccc(-c4ccccc4C#N)cc23)c(OC)c1` it was -8.39% (inactive).
`Cn1ncc2c(NCCc3ccccc3)nc(Cl)nc21`: the AC50 is 0.126 µM (active).
Regarding `CCn1c2ccccc2c2cc(NC(=O)C(C)Oc3ccc(OC)cc3)ccc21` (stereo unspecified), the “activity, negative = inhibition” value was -24.2% (inactive).
On to `Cc1[nH]c(N)nc(=S)c1CCCNc1ccccc1`, for which the activity, negative = inhibition was -8.46% [at 11.4 µM] (inactive).
The same measure, in the same setting: in the case of `Cn1c(=O)c(-c2ccc(Cl)cc2)nc2cnc(Oc3cccc(Cl)c3)nc21` it was 0.522% (inactive).
The same measure, in the same setting: in the case of `CCOC(=O)C1=C(C)C(c2ccccc2OC)NC(=S)N1` (stereo unspecified) it was -9.65% (inactive); in that of `Cc1ccccc1Cn1cc(NC(=O)CSc2nc3c(c(C(F)(F)F)n2)CCc2ccccc2-3)cn1`, -12.6% (inactive).
Still for that read-out and setting: the same measure for `CCOC(=O)c1cc(CC)sc1NC(=O)c1cc(OCC)c(OCC)c(OCC)c1`: -1.3% (inactive); for `O=c1ccnc(SCc2ccc(Cl)cc2)[nH]1`: 6.62% [at 11.4 µM] (inactive); for `Nc1c(-c2cccs2)cnn1-c1nc(-c2ccc(Cl)cc2Cl)cs1`: -4.88% (inactive).
With `COc1cccc(Nc2nc(-c3ccc(O)cc3)cs2)c1`, the half-maximal activity concentration (AC50) was 8.91 µM (active).
With `[O-][N+](CCO)(CCO)c1ncnc2nc[nH]c12`, the “activity, negative = inhibition” value was -0.262% [at 11.4 µM] (inactive).
With `O=c1c(Cl)c(N2CCN(S(=O)(=O)c3ccc(F)cc3)CC2)cnn1-c1cccc(Cl)c1`, the “activity, negative = inhibition” value is 0.0421% (inactive).
On the same count and under the same terms, in the case of `CCc1nnc(NC(=O)C2CCN(C(=O)NC3CCCCC3)CC2)s1` it was 35.1% (inactive).
As for `O=C(c1ccco1)N1CCC2(CCCN(Cc3ccncc3)C2)CC1`, the concentration at half-maximal activity (AC50) is 3.16 µM (active).
As for `CC(=O)NNC(=O)CCC(=O)Nc1ccccc1`, the “activity, negative = inhibition” value was -4.27% (inactive).
Take `Cc1noc(C)c1-c1cncnc1NC1CC1`: the “activity, negative = inhibition” value was -5.38% (inactive).
The same measure, in the same setting: the same measure for `COc1ccc(NC(=O)Cn2cccc2)c(OC)c1`: -17.6% (inactive).
Same read-out and setting: the same measure for `CC1=C(C#N)C(Nc2ccc(Cl)cn2)(C(F)(F)F)C(=O)N1` (stereo unspecified): -11.3% (inactive).
The same measure, in the same setting: the same measure for `COc1ccc(NS(=O)(=O)c2ccc(NC(=O)c3cnn4c(C(F)F)cc(-c5ccc(C)cc5)nc34)cc2)cc1`: 4.09% (inactive).
On to `O=C(CC(NS(=O)(=O)c1ccc(Cl)cc1)c1ccco1)NCc1ccco1` (stereo unspecified), for which the AC50 is 5.62 µM (active).
Turning to `CCC[C@@H]1C[C@@]1(CCC)C(NC(=O)c1ccco1)c1ccc(Cl)cc1` (stereo partly specified), the half-maximal activity concentration (AC50) is 3.98 µM (active).
As for `O=C(c1cnccn1)N1CCC2(CCCN(c3ccccc3)C2)CC1`, the “activity, negative = inhibition” value was -6.98% (inactive).
Same read-out and setting: in the case of `CCC(=O)NC(NCC1CCCO1)C(Cl)(Cl)Cl` (stereo unspecified) it was -1.46% (inactive); in that of `COc1cc(/C=N\Nc2ccc([N+](=O)[O-])cc2)ccc1OCC(=O)Nc1ccc(C)c(C)c1`, -6.34% (inactive).
As for `CCn1nc(C(=O)Nc2ccccc2C)c(Cl)c1Cl`, the “activity, negative = inhibition” value is 0.463% (inactive).
With `COc1ccc(CNc2ncncc2-c2ccc3c(c2)OCO3)c(OC)c1`, the AC50 was 0.794 µM (active).
On to `Cc1cc(=O)c2c(O)c(O)ccc2o1`, for which the “activity, negative = inhibition” value was -8.29% (inactive).
The same measure, in the same setting: the same measure for `Cc1ccc(NC(=O)C2CCN(S(C)(=O)=O)CC2)cc1`: -4.08% (inactive).
The same measure, in the same setting: in the case of `Cn1c(=S)c2[nH]c(SCc3cccnc3)nc2n(C)c1=O` it was 14% [at 11.4 µM] (inactive).
For `COCCCNC(=O)c1c(NC(=O)c2cccs2)sc2c1CCCC2`, the “activity, negative = inhibition” value is -17.3% (inactive).
Turning to `Cn1c(=O)n2n(c1=O)[C@H]1[C@H](O)[C@H]3O[C@@H]3/C(=N/OC[C@@H](O)COCc3ccco3)[C@@H]1CC2`, the “activity, negative = inhibition” value was 15.6% [at 11.4 µM] (inactive).
